High-throughput results as filed in PubChem BioAssay.
A selection: hits, their analogues and other compounds. The true share with any hit is near 1.9%.
Menin MLL FP FL – displaces fluorescein MLL peptide from human menin. Fluorescence polarization, fluorescein-MLL peptide displacement from menin. FP activity change, % at 61.4 µM. 290,000 tested, under 10 active; active means well fitted curve in the direction sought with a large enough effect in the polarisation, not every such curve was filed as active; inconclusive means small, poorly fitted or top-dose-only effect, or effect the other way, or a change in a side signal; inactive means no such curve, though single readings can be large or run the other way; the % refers to the polarisation; further: % of control where 0% means no effect
Menin MLL FP TR – inhibitors of human menin-MLL interaction, mutant MLL peptide | Menin + Texas Red MLL mutant peptide, fluorescence polarization | Potency, µM (titrated, usually from 61.6 µM), for inactives: at the highest dose FP activity change, negative = inhibition, usual class: inhibitors | 270,000 tested, 0.23% active | AID 1768; active means well fitted inhibition curve with a large enough effect in the polarisation, with a control signal flat, not every such curve was filed as active; inconclusive means small, poorly fitted or top-dose-only effect, or effect the other way, or a change in a side signal; inactive means no such curve, though single readings can be large or run the other way; the % refers to the polarisation; further: potency means the concentration at half of the fitted maximal effect; % of control where 0% means no effect
ClpP mod – qHTS Assay for Activators of ClpP; ATP-dependent Clp protease proteolytic subunit (Bacillus subtilis (strain 168)), P80244; purified B. subtilis ClpP, FRET peptide cleavage, 20 min; Potency, µM (titrated, usually from 57.5 µM), for the others: at the top dose activity change, negative = active; 340,000 tested, 1.9% active; AID 651965, 2013; active means well fitted falling curve with a large enough effect; inconclusive means small, poorly fitted or top-dose-only effect; inactive means no such curve, though single readings can be large or run the other way; further: potency means the concentration at half of the fitted maximal effect; the source files actives as falling curves though it sought activators and does not explain the sign; nearly all actives have a fitted effect of over 65% in size
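Purified B. subtilis ClpP, 10 microg/mL final in Tris/HCl pH8 with KCl, BSA, glycerol and Tween-20, cleaved an Abz/nitrotyrosine-quenched decapeptide. Fluorescence (ex 320, em 430) was read at 0 and 20 min at room temperature. Delta was normalized to 5.8 microM ADEP and DMSO/no-enzyme controls.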
Epigenetic derep – epigenetic control regulation, reporter derepression; 280,000 tested, 0.2% active; murine LDR cells, GFP reporter derepression, 30 h; AID 1865; Potency, µM (doses to about 53.9 µM), inactives show top-dose GFP activation, most hits filed as activators; active means well fitted activation curve with a large enough effect; inconclusive means small, poorly fitted or top-dose-only effect; further: potency means the concentration at half of the fitted maximal effect; % of control where 0% means no effect; nearly all actives have a fitted effect of over 60% in size
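In this reporter-derepression format, murine cells bearing a silenced integrated CMV-GFP locus incubate with test compound (30 h, 37 C), then are washed and imaged; fluorescent objects of 20–120 um count as induced cells.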
PINK1 expr mod – PINK1 expression modulation. AID 624263. 410,000 tested, 0.2% active. PINK1 immunofluorescence, high-content cytometry, 24 h. Potency, µM (highest dose often 76.6 µM), without a hit: top-dose activation (PINK1 increase), actives largely listed as activators; active means well fitted activation curve with a large enough effect; inconclusive means small, poorly fitted or top-dose-only effect; cell line not stated here; further: potency means the concentration at half of the fitted maximal effect; % of control where 0% means no effect; nearly all actives have a fitted effect of over 65% in size
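Decision-based qHTS: stable cells, 24 h exposure to five compound concentrations, CCCP as control. Fixed cells stained for PINK1 plus nuclear, mitochondrial and cell markers, cytometer read.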
MLL CXXC-DNA inh – inhibitors of human MLL CXXC domain-DNA interaction; Q03164; MLL-CXXC / FITC-HOXA9 DNA fluorescence polarization; Potency, µM (titrated, usually from 115 µM), without a hit: at the top dose activity change, negative = inhibition, actives largely listed as inhibitors; 290,000 tested, 0.037% active; AID 2662; active means well fitted inhibition curve with a large enough effect in the polarisation, with a control signal flat, not every such curve was filed as active; inconclusive means small, poorly fitted or top-dose-only effect, or effect the other way, or a change in a side signal; inactive means no such curve, though single readings can be large or run the other way; the % refers to the polarisation; further: potency means the concentration at half of the fitted maximal effect
Target sequence (Q03164 whole entry, looked up, the tested form may be a part): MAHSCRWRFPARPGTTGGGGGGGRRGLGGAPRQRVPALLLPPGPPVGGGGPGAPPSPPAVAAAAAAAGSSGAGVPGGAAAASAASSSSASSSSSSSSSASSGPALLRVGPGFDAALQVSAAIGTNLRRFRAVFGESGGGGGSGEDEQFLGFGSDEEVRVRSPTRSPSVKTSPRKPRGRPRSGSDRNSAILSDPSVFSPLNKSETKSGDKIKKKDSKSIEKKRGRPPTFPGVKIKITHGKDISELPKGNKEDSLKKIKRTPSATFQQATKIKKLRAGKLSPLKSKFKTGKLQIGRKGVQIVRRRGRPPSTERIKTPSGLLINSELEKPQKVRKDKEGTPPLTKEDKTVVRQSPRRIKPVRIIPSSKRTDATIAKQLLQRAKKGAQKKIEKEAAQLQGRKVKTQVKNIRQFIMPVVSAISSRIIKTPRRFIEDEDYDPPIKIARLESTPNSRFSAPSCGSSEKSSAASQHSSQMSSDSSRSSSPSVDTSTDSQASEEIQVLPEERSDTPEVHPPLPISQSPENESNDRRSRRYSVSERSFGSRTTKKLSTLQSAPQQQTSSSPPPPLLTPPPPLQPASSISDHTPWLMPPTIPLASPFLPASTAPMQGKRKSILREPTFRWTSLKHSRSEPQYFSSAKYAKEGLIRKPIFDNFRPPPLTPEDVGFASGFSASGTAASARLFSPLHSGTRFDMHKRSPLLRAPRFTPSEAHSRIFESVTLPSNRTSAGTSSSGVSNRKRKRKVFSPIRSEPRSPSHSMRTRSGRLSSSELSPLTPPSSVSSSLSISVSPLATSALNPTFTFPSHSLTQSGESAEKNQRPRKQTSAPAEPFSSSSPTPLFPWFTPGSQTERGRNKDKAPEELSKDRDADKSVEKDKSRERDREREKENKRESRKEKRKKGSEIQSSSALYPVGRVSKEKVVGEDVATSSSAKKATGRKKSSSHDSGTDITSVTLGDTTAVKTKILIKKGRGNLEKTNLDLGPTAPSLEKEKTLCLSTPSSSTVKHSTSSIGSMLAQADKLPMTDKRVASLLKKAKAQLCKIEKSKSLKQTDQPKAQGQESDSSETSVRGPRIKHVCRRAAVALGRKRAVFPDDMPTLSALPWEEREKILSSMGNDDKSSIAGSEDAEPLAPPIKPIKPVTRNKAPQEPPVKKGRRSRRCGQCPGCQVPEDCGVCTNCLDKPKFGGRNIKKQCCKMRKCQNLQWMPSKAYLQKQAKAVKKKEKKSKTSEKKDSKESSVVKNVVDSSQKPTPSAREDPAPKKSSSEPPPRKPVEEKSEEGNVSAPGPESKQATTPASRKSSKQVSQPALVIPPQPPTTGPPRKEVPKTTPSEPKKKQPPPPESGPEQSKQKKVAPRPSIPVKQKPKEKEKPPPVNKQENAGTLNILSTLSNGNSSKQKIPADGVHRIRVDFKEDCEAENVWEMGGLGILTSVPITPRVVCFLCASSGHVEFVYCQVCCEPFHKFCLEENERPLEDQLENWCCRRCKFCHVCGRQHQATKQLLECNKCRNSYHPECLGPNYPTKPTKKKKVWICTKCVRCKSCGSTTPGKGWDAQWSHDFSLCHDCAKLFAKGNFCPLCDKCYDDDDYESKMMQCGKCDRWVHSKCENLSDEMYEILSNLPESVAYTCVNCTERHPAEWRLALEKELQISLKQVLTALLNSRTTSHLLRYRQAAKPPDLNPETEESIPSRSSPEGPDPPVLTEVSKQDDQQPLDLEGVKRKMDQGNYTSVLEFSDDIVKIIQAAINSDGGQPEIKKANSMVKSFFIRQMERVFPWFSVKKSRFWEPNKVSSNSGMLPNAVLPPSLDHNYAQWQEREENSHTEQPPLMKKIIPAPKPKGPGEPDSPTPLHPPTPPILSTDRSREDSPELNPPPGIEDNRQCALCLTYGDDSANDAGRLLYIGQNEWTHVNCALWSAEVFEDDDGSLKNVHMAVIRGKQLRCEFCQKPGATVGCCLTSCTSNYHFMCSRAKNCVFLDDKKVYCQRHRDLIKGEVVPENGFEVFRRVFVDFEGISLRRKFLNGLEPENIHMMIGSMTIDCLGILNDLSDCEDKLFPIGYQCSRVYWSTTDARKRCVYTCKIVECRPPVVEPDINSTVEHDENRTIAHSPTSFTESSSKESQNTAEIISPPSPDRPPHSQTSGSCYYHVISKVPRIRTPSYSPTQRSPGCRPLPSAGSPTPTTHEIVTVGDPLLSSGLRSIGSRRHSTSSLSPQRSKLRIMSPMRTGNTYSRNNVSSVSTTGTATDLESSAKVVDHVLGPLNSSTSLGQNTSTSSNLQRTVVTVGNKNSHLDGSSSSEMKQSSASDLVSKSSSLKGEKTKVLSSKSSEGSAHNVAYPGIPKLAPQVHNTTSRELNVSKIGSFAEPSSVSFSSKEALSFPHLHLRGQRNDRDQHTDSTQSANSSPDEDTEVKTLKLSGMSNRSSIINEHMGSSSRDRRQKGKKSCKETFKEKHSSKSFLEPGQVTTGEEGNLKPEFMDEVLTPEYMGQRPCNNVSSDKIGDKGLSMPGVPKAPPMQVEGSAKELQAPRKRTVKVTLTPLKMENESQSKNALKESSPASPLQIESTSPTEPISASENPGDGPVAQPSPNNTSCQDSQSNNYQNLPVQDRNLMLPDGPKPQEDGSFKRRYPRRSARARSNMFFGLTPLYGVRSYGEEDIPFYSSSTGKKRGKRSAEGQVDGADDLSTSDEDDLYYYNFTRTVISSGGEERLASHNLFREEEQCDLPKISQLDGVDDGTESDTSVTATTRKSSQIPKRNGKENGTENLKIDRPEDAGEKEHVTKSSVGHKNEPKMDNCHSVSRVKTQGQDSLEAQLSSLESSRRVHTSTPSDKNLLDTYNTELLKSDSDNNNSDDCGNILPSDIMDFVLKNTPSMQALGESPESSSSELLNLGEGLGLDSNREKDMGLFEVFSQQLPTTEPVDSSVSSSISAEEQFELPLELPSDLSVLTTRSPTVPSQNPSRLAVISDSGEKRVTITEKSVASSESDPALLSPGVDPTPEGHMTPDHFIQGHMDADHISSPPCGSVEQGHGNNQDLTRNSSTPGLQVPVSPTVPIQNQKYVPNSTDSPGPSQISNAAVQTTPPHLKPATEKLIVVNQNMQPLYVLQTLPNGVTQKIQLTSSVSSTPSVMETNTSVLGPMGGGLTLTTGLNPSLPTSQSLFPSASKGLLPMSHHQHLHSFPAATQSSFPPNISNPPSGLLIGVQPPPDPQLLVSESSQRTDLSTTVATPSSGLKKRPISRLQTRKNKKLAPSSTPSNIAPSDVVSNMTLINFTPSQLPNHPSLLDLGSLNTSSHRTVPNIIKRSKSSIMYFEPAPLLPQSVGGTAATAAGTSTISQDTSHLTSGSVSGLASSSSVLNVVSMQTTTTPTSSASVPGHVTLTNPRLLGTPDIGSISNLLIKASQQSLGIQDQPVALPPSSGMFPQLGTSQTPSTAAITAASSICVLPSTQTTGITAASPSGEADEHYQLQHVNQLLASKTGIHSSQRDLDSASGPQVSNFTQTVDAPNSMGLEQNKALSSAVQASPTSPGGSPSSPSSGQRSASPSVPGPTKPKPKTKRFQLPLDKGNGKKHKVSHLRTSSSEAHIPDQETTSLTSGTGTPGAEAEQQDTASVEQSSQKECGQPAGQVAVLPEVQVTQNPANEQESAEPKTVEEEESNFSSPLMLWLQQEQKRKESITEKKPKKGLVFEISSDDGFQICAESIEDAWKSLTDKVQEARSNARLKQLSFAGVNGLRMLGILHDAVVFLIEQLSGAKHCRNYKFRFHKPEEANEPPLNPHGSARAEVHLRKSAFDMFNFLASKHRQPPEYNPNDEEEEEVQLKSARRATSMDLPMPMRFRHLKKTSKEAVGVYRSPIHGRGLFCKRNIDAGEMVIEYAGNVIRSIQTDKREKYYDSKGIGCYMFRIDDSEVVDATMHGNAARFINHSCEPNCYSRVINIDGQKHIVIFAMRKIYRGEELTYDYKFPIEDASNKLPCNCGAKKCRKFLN
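Fluorescence polarization: 7 uM MLL-CXXC (stock) preincubated 5 min with compounds, then 50 nM fluorescein-HOX-A9 DNA (stock) added; 30 min ambient. Buffer 50 mM Tris-HCl pH 7.5, 50 mM NaCl, 1 mM DTT, 0.05% BSA.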
Starred values were filed as active, the others as inactive; ? = inconclusive; . = not tested or not shown; ! = not confirmed by another sample; [ ] = remark or other dose.

SMILES | Menin MLL FP FL | Menin MLL FP TR | ClpP mod | Epigenetic derep | PINK1 expr mod | MLL CXXC-DNA inh
CCC1C(=O)NCCN1Cc1ccc2c(c1)CN(Cc1cccc(OC)c1)CCO2 (configuration not stated) | . | . | . | . | -1% | .
O=C(NC12CC3CC(CC(C3)C1)C2)c1ccc(-c2ccc(Cl)cc2)o1 | . | 0% | 32µM* | -2% | ? | 5%
CCN(CC)c1ccc(NC2CC(=O)N(CCc3ccc(OC)cc3)C2=O)cc1 (configuration not stated) | 6 | . | . | 3.5µM* | 2.2µM* | 5%
CCCCC1(Cc2ccc(OC)c([N+](=O)[O-])c2)C(=O)N(c2ccccc2)N(c2ccccc2)C1=O | 0 | 9% | 0% | 0% | 3% | 6%
COc1ccccc1-c1coc2c(CN(C)C)c(O)ccc2c1=O | 2 | -5% | 5% | . | 1% | -11%
Cc1c(C(=O)NCCc2ccncc2)cnn1-c1nccc(-c2ccccc2C(F)(F)F)n1 | . | . | . | . | 0% | .
O=C(NCC1Cc2cccc(-c3ncccn3)c2O1)C1CCCO1 (configuration not stated) | . | . | . | . | 0% | .
Cc1ccc(S(=O)(=O)NC(=O)O[C@@H]2C(=O)c3cc(Br)ccc3O[C@H]2c2ccc3c(c2)OCO3)cc1 | ? | -2% | . | 0% | . | .
OCCN1CCN(Cc2ccc3c(c2)CN(Cc2cccn2-c2ccccn2)CCO3)CC1 | . | . | . | . | -1% | .
Cc1ccc(C)c(S(=O)(=O)c2c(N)n(/N=C/c3ccco3)c3nc4ccccc4nc23)c1 | ? | 54% | 7.9µM* | -1% | 3%[38.3 µM] | 12%
Cc1ccc(C(c2nnnn2Cc2ccccc2)N2CCN(Cc3ccncc3)CC2)cc1 (configuration not stated) | . | . | 2% | . | -1% | .
O=C(Nc1ccc(C(=O)N2CCOCC2)cc1)C1CCC1 | . | . | 0% | . | -1% | .
Cc1cc(C(F)(F)F)c(C#N)c(SCC(=O)Nc2nc3cc(Br)ccc3s2)n1 | 2 | ? | . | -3% | 14µM* | 20%
CS(=O)(=O)N1CCCCC1CCN1CCCCC1 (configuration not stated) | . | . | 28µM* | . | -1% | .
COCc1ccc(C(=O)N2CCOc3ccc(CN4CCN(c5ccc(F)cc5)CC4)cc3C2)o1 | . | . | . | . | 0% | .
C=CCn1cc(/C=C/c2cc[n+](C)cc2)c2ccccc21 | ? | -7% | 0% | . | 45µM* | ?
CCCCNc1c(C(=O)OCC)c(C)nc2c1cnn2CC | 9 | 40µM*! | -1% | -1% | 4% | 7%
Cc1ccc2c(/C=C/c3c[nH]c4ccccc34)ccnc2c1C | . | . | -11% | . | . | .
CCOC(=O)c1cc(-c2ccc(OC(F)F)cc2)nc2c1c(=O)[nH]c(=O)n2C | 4 | -8% | 3.5µM* | 1% | 1% | -6%
CC(Oc1ccccc1)C(=O)N1CCC2(CC1)CC(=O)c1ccccc1O2 (configuration not stated) | . | . | 25µM* | . | 1% | .
COCCCNC(=O)C1CCC(Cn2c(=O)c3sccc3n(Cc3ccc(F)cc3)c2=O)CC1 (configuration not stated) | . | . | 0% | 1% | -1% | .
O=C(CN(c1cccc(C(F)(F)F)c1)S(=O)(=O)c1ccc(Cl)c([N+](=O)[O-])c1)NCc1ccccc1 | 3 | 17% | -2% | 5% | 3% | 14%
Cc1ccc2[nH]c3c(c2c1)CCC3=O | -2 | 3% | 25µM* | -1% | . | -1%
CC1(C)Cc2c(C#N)c(N3CCN(C(=O)c4ccccc4)CC3)nc(Cc3ccccc3)c2CO1 | -1 | -3% | 32µM* | 2% | -2% | 4%
O=C(C1CC12CCN(Cc1cccc3cccnc13)CC2)N1CCN(Cc2cccs2)CC1 (configuration not stated) | . | . | . | . | 1% | .
SMILES | Menin MLL FP FL | Menin MLL FP TR | ClpP mod | Epigenetic derep | PINK1 expr mod | MLL CXXC-DNA inh
C[n+]1ccc(/C=C/c2ccc(C=S)cc2)c2ccccc21 | . | . | 3% | . | 45µM* | .
O=C(O)CCC(=O)N1N=C(c2cccs2)CC1c1cn(-c2ccccc2)nc1-c1ccccc1 (configuration not stated) | 1 | -5% | 14µM* | -3% | -1% | -2%
O=C(c1cnn2c(C(F)F)cc(-c3ccccc3)nc12)N1CCN(Cc2ccc3c(c2)OCO3)CC1 | -1 | ? | -3% | . | -1% | -1%
CCOc1cc(CNc2cccc3ccccc23)cc(Br)c1OCC(=O)NC(C)(C)C | 1 | -3% | 8.9µM* | 0% | 0%[38.3 µM] | 16%
Cc1ccc(-n2c(SCC(N)=O)nc3c(oc4ccccc43)c2=O)cc1C | . | . | 1% | 1% | 0% | .
COc1ccccc1NC(=O)N(CCCN1CCOCC1)Cc1cc2cc3c(cc2[nH]c1=O)OCO3 | -6 | 3% | 20µM* | -1% | 0% | 0%
CCCNc1cc(C)c(C#N)c2nc3ccccc3n12 | 1 | -13% | 2.8µM* | 0% | 15% | 0%
Cc1nnc(SCCN2CCOCC2)c2nn(-c3ccccc3F)c(C)c12 | 18 | 5% | 14µM* | 2% | 1% | -6%
CCCCCCC[n+]1ccc(/C=C/c2c[nH]c3ccccc23)c2ccccc21 | . | . | 4% | . | . | .
Cc1ccccc1-n1nc(C)c2cc(C(=O)NCc3cccnc3)sc21 | 1 | -3% | 28µM* | -10% | 4%[38.3 µM] | 6%
CCn1nc(C)cc1C(=O)N1CCC2(CC1)c1ccccc1[C@@H](NC(=O)c1cccnc1)[C@@H]2O | . | . | . | . | 1% | .
CC(=O)Oc1c(/C=C(\C#N)C(N)=O)[nH]c2ccccc12 | 8 | 5% | 25µM* | 1% | -1% | 0%
O=C(NNC(=O)c1cc2cc3ccccc3nc2s1)c1cccc(Cl)c1 | 6 | ? | -10% | -1% | 17% | 12%
CCCCSc1nc(-c2ccc(OC)cc2)ccc1C#N | . | . | 4% | -1% | -1% | .
FC(F)(F)c1nc(-c2cccs2)ncc1-c1nnnn1-c1ccc(Cl)cc1 | 3 | 4% | 35µM* | 3% | 16% | -14%
CC1Cn2c(C(=O)NCCc3ccc(Cl)cc3)cc3cccc(c32)S1 (configuration not stated) | . | . | 32µM* | -1% | 9% | .
O=C(NCc1ccccc1)C(c1ccncc1)n1c(=O)c(-c2cc3ccccc3[nH]2)nc2ccccc21 (configuration not stated) | . | . | -21% | . | . | .
COc1cc2nc(CCc3nc4cc(OC)c(OC)cc4[nH]3)[nH]c2cc1OC | . | . | -4% | . | . | .
CCn1c(CSc2nnc3ccccn23)nc2cc(C(=O)O)ccc21 | ? | ? | -2% | -2% | 2% | ?
